Assay results reported in PubChem BioAssay AID1159580 (chemical genetic matrix, 2015).
Out of some 5,500 compounds screened, about 2,000 (36%) were called active. Roughly 18% stayed inconclusive and do not appear here. Cut-off read from the data, not from the text of the source: active = normalized growth mostly below about 0.91 (no sharp cut-off); inconclusive = no clear call, values can overlap the other calls; inactive = mostly above about 0.92. Some of the results follow.

Assay: chemical genetic growth profiling, strain panel (AID 1159580);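 note: tested at 20 µM; growth read once vehicle control cultures reached saturation at 30 °C; 1 = growth at the plate median or of vehicle wells; lower values mean less growth of the strain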
Settings: S. cerevisiae deletion strains, growth OD

Measured: normalized growth

CC(C)(Oc1ccc(Cl)cc1)C(=O)O
inactive: locus YAL013W, strain DEP1, active compounds read low 1 | locus YAL021C, strain ccr4, active compounds read low 1.02 | locus YAL026C, strain drs2, active compounds read low 1.03 | locus YAL030W, strain snc1, active compounds read low 0.996 | locus YBL061C, strain skt5, active compounds read low 1.04 | locus YBR009C, strain hhf1, active compounds read low 0.988 | locus YBR021W, strain FUR4, active compounds read low 1.12 | locus YBR023C, strain chs3, active compounds read low 1.03 | locus YBR171W, strain sec66, active compounds read low 1.02 | locus YBR229C, strain ROT2, active compounds read low 0.998 | locus YBR231C, strain swc5, active compounds read low 0.997 | locus YBR279W, strain paf1, active compounds read low 1.02 | locus YCL011C, strain gbp2, active compounds read low 1 | locus YCL016C, strain dcc1, active compounds read low 1.03 | locus YCL029C, strain bik1, active compounds read low 0.956 | locus YCL069W, strain vba3, active compounds read low 1.01 | locus YCR088W, strain abp1, active compounds read low 1.01 | locus YDL005C, strain med2, active compounds read low 1.02 | locus YDL035C, strain GPR1, active compounds read low 0.997 | locus YDL040C, strain nat1, active compounds read low 0.996 | locus YDL074C, strain BRE1, active compounds read low 0.949 | locus YDL101C, strain DUN1, active compounds read low 0.986 | locus YDL134C, strain PPH21, active compounds read low 1 | locus YDL185W, strain tfp1, active compounds read low 0.938 | locus YDL192W, strain arf1, active compounds read low 0.981 | locus YDR001C, strain nth1, active compounds read low 1 | locus YDR069C, strain doa4, active compounds read low 1.01 | locus YDR101C, strain arx1, active compounds read low 0.979 | locus YDR137W, strain rgp1, active compounds read low 1.01 | locus YDR150W, strain NUM1, active compounds read low 0.995 | locus YDR159W, strain sac3, active compounds read low 0.949 | locus YDR162C, strain NBP2, active compounds read low 0.987 | locus YDR195W, strain ref2 0.979 | locus YDR297W, strain sur2, active compounds read low 0.99 | locus YDR318W, strain mcm21, active compounds read low 0.98 | locus YDR334W, strain swr1, active compounds read low 1 | locus YDR335W, strain msn5, active compounds read low 1.01 | locus YDR388W, active compounds read low 0.979 | locus YDR392W, strain spt3, active compounds read low 0.974 | locus YDR502C, strain sam2, active compounds read low 0.993 | locus YEL003W, strain gim4, active compounds read low 0.984 | locus YEL037C, strain rad23, active compounds read low 1.01 | locus YEL061C, strain CIN8 (second series), active compounds read low 1 | locus YEL061C, strain CIN8, active compounds read low 1 | locus YER015W, strain faa2, active compounds read low 1.01 | locus YER016W, strain bim1, active compounds read low 1.03 | locus YER110C, active compounds read low 0.983 | locus YER111C, strain swi4, active compounds read low 1.01 | locus YER155C, strain BEM2 (second series), active compounds read low 1.01 | locus YER155C, strain BEM2, active compounds read low 0.983 | locus YER167W, strain BCK2, active compounds read low 0.999 | locus YFR010W, strain ubp6, active compounds read low 0.976 | locus YGL078C, strain dbp3, active compounds read low 0.998 | locus YGL086W, strain mad1, active compounds read low 0.997 | locus YGL167C, strain pmr1, active compounds read low 1.01 | locus YGL173C, strain kem1, active compounds read low 0.982 | locus YGL227W, strain vid30, active compounds read low 0.993 | locus YGL240W, strain doc1, active compounds read low 1 | locus YGL248W, strain PDE1, active compounds read low 1 | locus YGL253W, strain hxk2, active compounds read low 1.01 | locus YGR078C, strain PAC10, active compounds read low 0.954 | locus YGR135W, strain pre9, active compounds read low 1.01 | locus YGR229C, strain SMI1, active compounds read low 1 | locus YGR252W, strain gcn5, active compounds read low 1.23 | locus YHR013C, strain ard1, active compounds read low 1.02 | locus YHR027C, strain rpn1, active compounds read low 1 | locus YHR030C, strain SLT2, active compounds read low 1 | locus YHR079C, strain IRE1 (second series), active compounds read low 0.964 | locus YHR094C, strain hxt1, active compounds read low 0.963 | locus YHR129C, strain ARP1, active compounds read low 0.988 | locus YHR142W, strain chs7, active compounds read low 1.04 | locus YHR200W, strain rpn10, active compounds read low 0.977 | locus YIL066C, strain RNR3, active compounds read low 0.99 | locus YIL073C, strain SPO22, active compounds read low 0.948 | locus YIL125W, strain kgd1, active compounds read low 0.98 | locus YIR030C, strain dcg1, active compounds read low 0.988 | locus YJL092W, strain hpr5, active compounds read low 1.02 | locus YJL095W, strain BCK1 (second series), active compounds read low 1.02 | locus YJL095W, strain BCK1, active compounds read low 0.976 | locus YJL115W, strain asf1, active compounds read low 1.01 | locus YJL129C, strain trk1, active compounds read low 1.03 | locus YJL134W, strain LCB3, active compounds read low 0.999 | locus YJL154C, strain vps35, active compounds read low 1.01 | locus YJL164C, strain tpk1, active compounds read low 0.993 | locus YJL166W, strain qcr8, active compounds read low 0.997 | locus YJL168C, strain set2, active compounds read low 0.976 | locus YJL187C, strain SWE1 (second series), active compounds read low 0.973 | locus YJR043C, strain POL32, active compounds read low 0.985
